Records with an inconclusive call do not appear. Calls of active or inactive are those of the source. Calls follow the shape of the dose curve; as a rule, active = well fitted curve in the direction sought with a large enough effect; inconclusive = small, poorly fitted or top-dose-only effect, or another doubt; inactive = no such curve, though single readings can be large; an effect the other way counts as inactive or inconclusive.
Legend:
[1] = qHTS of pediatric cancer cell lines to identify multiple opportunities for drug repurposing: Primary screen for BT-12 cells (AID 1347101); also: nearly all actives have a fitted effect of over 25% in size
Procedure, shortened: (§1)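 Cells (500-1,000/well) rested 5 h, then received compounds for 48 h; metabolically active cells were measured by CellTiter-Glo luminescence. Final concentrations spanned up to 46 µM (MIPE, 11-point) or 0.59 nM-46 µM (NPC, 8-point) in primary screens, 11-point in follow-ups.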

[2] = qHTS of pediatric cancer cell lines to identify multiple opportunities for drug repurposing: Primary screen for Rh18 cells (AID 1347102); also: nearly all actives have a fitted effect of over 65% in size
Procedure, shortened: as §1

[3] = qHTS of pediatric cancer cell lines to identify multiple opportunities for drug repurposing: Primary screen for OHS-50 cells (AID 1347103); also: nearly all actives have a fitted effect of over 40% in size
Procedure, shortened: as §1

[4] = qHTS of pediatric cancer cell lines to identify multiple opportunities for drug repurposing: Primary screen for RD cells (AID 1347104); also: nearly all actives have a fitted effect of over 55% in size
Procedure, shortened: (§2)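 ATP-based luminescence (CellTiter-Glo) quantifies viability after a 48-hour exposure. Compounds are dosed across 8 or 11 final concentrations; DMSO and 2.3 µM bortezomib serve as controls.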

[5] = qHTS of pediatric cancer cell lines to identify multiple opportunities for drug repurposing: Primary screen for MG 63 (6-TG R) cells (AID 1347105); also: nearly all actives have a fitted effect of over 50% in size
Procedure, shortened: as §2

[6] = qHTS of pediatric cancer cell lines to identify multiple opportunities for drug repurposing: Primary screen for control Hh wild type fibroblast cells (AID 1347106);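 also: series mostly up to about 46 µM; a drop in luminescence marks cytotoxicity and a rise apparent proliferation; nearly all actives have a fitted effect of over 55% in size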
Procedure, shortened: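 Viability after 48 h compound treatment at 37C, 500-1,000 cells/well, read as ATP luminescence with CellTiter-Glo. Primary screens used 11-point (MIPE, 0.78 nM-46 µM) or 8-point (NPC, 0.59 nM-46 µM) final concentrations; follow-up screens used 11-point dilutions.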

[7] = qHTS of pediatric cancer cell lines to identify multiple opportunities for drug repurposing: Primary screen for Rh30 cells (AID 1347107); also: series mostly up to about 46 µM; nearly all actives have a fitted effect of over 75% in size
Procedure, shortened: as §1

[8] = qHTS of pediatric cancer cell lines to identify multiple opportunities for drug repurposing: Primary screen for Rh41 cells (AID 1347108);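 also: series mostly up to about 46 µM; luminescence drop marks cytotoxic hits; nearly all actives have a fitted effect of over 70% in size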
Procedure, shortened: as §2

Measured: Potency

COc1nc(C)nc(Cl)c1NC1=NCCN1
inactive: [1] | [2] | [3] | [4] | [5] | [6] | [7]

NS(=O)(=O)c1cc2c(cc1Cl)NCNS2(=O)=O
inactive: [1] | [2] | [3] | [4] | [5] | [6] | [7] | [8]

CCc1cccc2c3c([nH]c12)C(CC)(CC(=O)O)OCC3 (centres undefined)
inactive: [1] | [2] | [3] | [4] | [5] | [6] | [7]

CN(C)c1nc(N(C)C)nc(N(C)C)n1
inactive: [1] | [2] | [3] | [4] | [5] | [6] | [7]

NCCS(=O)(=O)O
inactive: [1] | [2] | [3] | [4] | [5] | [6] | [7] | [8]

Cn1c(=O)c2c(ncn2C)n(C)c1=O
inactive: [1] | [2] | [3] | [4] | [5] | [6] | [7]

Cn1ccc2cc3c(cc21)CCN3C(=O)Nc1cccnc1
inactive: [1] | [2] | [3] | [4] | [5] | [6] | [7] | [8]

CCN1CCCC1CNC(=O)c1cc(S(=O)(=O)CC)c(N)cc1OC (centres undefined)
inactive: [1] | [2] | [3] | [4] | [5] | [6] | [7]

NCCCCCC(=O)O
inactive: [1] | [2] | [3] | [4] | [5] | [6] | [7] | [8]

Cc1cn([C@H]2C[C@H](N=[N+]=[N-])[C@@H](CO)O2)c(=O)[nH]c1=O
inactive: [1] | [2] | [3] | [4] | [5] | [6] | [7]

O=C(C1CCCCC1)N1CC(=O)N2CCc3ccccc3C2C1 (centres undefined)
inactive: [1] | [2] | [3] | [4] | [5] | [6] | [7]

CN(CCOc1ccc(NS(C)(=O)=O)cc1)CCc1ccc(NS(C)(=O)=O)cc1
inactive: [1] | [2] | [3] | [4] | [5] | [6] | [7] | [8]

Cc1cn([C@H]2C=C[C@@H](CO)O2)c(=O)[nH]c1=O
inactive: [1] | [2] | [3] | [4] | [5] | [6] | [7]

Nc1c2c(nc3ccccc13)CCCC2
inactive: [1] | [2] | [3] | [4] | [5] | [6] | [7]

Cn1c(=O)c2[nH]cnc2n(C)c1=O
inactive: [1] | [2] | [3] | [4] | [5] | [6] | [7] | [8]

O=C1N(c2ccccc2)c2ccccc2C1(Cc1ccncc1)Cc1ccncc1
inactive: [1] | [2] | [3] | [4] | [5] | [6] | [7] | [8]

COc1cc2nc(N(C)CCCNC(=O)C3CCCO3)nc(N)c2cc1OC (centres undefined)
inactive: [1] | [2] | [3] | [4] | [5] | [6] | [7]

Nc1nnc(-c2cccc(Cl)c2Cl)c(N)n1
inactive: [1] | [2] | [3] | [4] | [5] | [6] | [7]

CCC1(C)CC(=O)NC1=O (centres undefined)
inactive: [1] | [2] | [3] | [4] | [5] | [6] | [7] | [8]

CN1C2CCC1CC(OC(=O)C(CO)c1ccccc1)C2 (centres undefined)
inactive: [1] | [2] | [3] | [4] | [5] | [6] | [7]

NC(=O)OCC(COC(N)=O)c1ccccc1
inactive: [1] | [2] | [3] | [4] | [5] | [6] | [7]

COc1ccc2c(c1)c(CC(=O)O)c(C)n2C(=O)c1ccc(Cl)cc1
inactive: [1] | [2] | [3] | [4] | [5] | [6] | [7]

CC(C)(C)C(=O)Oc1ccc(S(=O)(=O)Nc2ccccc2C(=O)NCC(=O)O)cc1
inactive: [1] | [2] | [3] | [4] | [5] | [6] | [7]
